# Bioassay records deposited in PubChem BioAssay by several laboratories.
# This is a sample that favours compounds with a hit; in the whole collection about 3% have one here.
# Shn3 3UTR inh = Schnurri-3 reporter inhibition in Clone20 osteoblasts; inhibition, % at 12.5 µM; 360,000 tested, 0.52% active; Clone20 osteoblast Shn3 3'UTR firefly luciferase, 24 h; AID 588674;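 active means mean inhibition of at least 75% with every replicate also reaching 75%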;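 further: 0% = median of neutral control wells and 100% = pilot-screen positive control compound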
# EWS-Fli block = EWS/Fli transcriptional activity inhibition; A673 NR0B1-luciferase reporter, viability-normalised; inhibition, % at 12.6 µM; 350,000 tested, 0.67% active; AID 651661;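 active means mean inhibition of at least 50% after viability correction, with every replicate also passing that limit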;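 further: firefly luciferase signal divided by Alamar Blue viability fluorescence both relative to DMSO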
# MITF TRPM1 inh = inhibitors of MITF-driven TRPM1 promoter in melanoma cells; SK-MEL-5 TRPM1 promoter luciferase, 24 h; inhibition, % at 12.5 µM; 330,000 tested, 0.83% active;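 active means mean inhibition across replicates of 60% or more, whatever share of single replicates reaches that level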
# ABHD5 PLIN5 PPI = inhibitors of human ABHD5-perilipin-5 interaction; Q00G26+Q8WTS1; Split G. princeps luciferase complementation, luminescence, 4 h; inhibition, % at 4 µM; 360,000 tested, 0.78% active; AID 602281;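 active means inhibition above the mean inhibition across every tested compound plus 3 SD, cut at about 22% in these data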;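 further: 0% = DMSO only wells and the 100% control is not disclosed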
# Target sequence (Q00G26 whole entry, looked up): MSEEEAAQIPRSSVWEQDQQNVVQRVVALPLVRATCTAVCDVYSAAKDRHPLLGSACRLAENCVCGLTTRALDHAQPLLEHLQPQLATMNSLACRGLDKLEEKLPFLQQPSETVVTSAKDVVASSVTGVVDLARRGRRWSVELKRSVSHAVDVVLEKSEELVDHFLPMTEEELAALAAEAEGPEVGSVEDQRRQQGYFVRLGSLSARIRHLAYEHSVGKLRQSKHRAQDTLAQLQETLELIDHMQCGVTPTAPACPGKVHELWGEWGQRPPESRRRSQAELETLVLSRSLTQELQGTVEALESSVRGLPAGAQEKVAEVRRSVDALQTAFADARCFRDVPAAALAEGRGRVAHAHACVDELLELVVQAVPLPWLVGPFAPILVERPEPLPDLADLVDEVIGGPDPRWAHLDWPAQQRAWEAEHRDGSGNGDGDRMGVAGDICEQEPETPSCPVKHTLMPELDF
# Target sequence (Q8WTS1 whole entry, looked up): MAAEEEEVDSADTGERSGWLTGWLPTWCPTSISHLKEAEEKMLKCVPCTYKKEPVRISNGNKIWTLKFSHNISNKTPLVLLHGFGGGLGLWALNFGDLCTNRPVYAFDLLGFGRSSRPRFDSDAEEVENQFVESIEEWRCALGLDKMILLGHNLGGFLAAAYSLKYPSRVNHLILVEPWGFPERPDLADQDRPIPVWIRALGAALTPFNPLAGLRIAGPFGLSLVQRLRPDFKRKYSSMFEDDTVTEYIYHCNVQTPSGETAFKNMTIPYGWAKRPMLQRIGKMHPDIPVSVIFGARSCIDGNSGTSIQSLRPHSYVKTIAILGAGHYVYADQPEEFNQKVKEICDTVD
# Peg3 promoter = Peg3 promoter activity inhibition; inhibition, % at 20 µM; AID 588405; 360,000 tested, 1.7% active; HeLa PEG-Prom luciferase reporter, luminescence, overnight;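 active means inhibition of at least 50% at 20 µM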
# PAX8 reporter = lowers PAX8-driven luciferase in RMG-I cells; RMG-I TPO-luciferase reporter, SteadyGlo, 24 h; 360,000 tested, 1.2% active; inhibition, % at 12.6 µM; AID 652154;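 active means mean replicate inhibition at least 60% with every replicate also reaching 60%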;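 further: luciferase light reporting Pax8 driven TPO promoter activity; plate controls were median of neutral control wells for no effect and mitoxantrone controls for full effect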
# The depositor's hits bear a star; nt = not tested or not shown.
SMILES,Shn3 3UTR inh,EWS-Fli block,MITF TRPM1 inh,ABHD5 PLIN5 PPI,Peg3 promoter,PAX8 reporter
Cc1cc(N=Nc2ccccc2)c(NCC(O)C(O)C(O)CO)cc1C (stereo not given),3,-19,8,22*,-15,-28
COc1ccc(OC)c(C(=O)/C=C/c2ccccc2C(F)(F)F)c1,-3,nt,15,17,102*,35
O=C(C[C@H]1C=C[C@H](NC(=O)CN2CCOCC2)[C@@H](CO)O1)NC1CCC1,nt,2,nt,nt,nt,1
CC(C)CC#Cc1ccc2c(c1)O[C@@H](CN(C)Cc1cccc(F)c1)[C@H](C)CN([C@H](C)CO)S2(=O)=O,nt,46,nt,nt,nt,nt
CCOc1ccc(-c2nnc(SCC(=O)Nc3ccc4c(c3)c3ccccc3n4CC)n2N)cc1,58,nt,78*,-2,34,36
Cn1c(-c2ccccc2)cc2ccccc21,-1,-12,-26,1,-9,-23
Cc1ccc(CN2CC(=O)N3[C@H](CO)[C@@H](c4ccc(Br)cc4)[C@H]3C2)cc1,nt,-4,nt,nt,nt,nt
COC1=C(N)C(=O)c2nc(C)ccc2C1=O,-43,-68,113*,-48,34,-5
COCc1nnc(NC(=O)c2ccc(S(=O)(=O)N3CCCc4ccccc43)cc2)o1,16,23,-8,4,20,10
O=C(COC(=O)c1ccccc1O)NC12CC3CC(CC(C3)C1)C2,-97,-7,nt,-3,-212,-94
C[C@H](CO)N1C[C@H](C)[C@H](CN(C)S(=O)(=O)c2cccc(F)c2)OCc2cn(nn2)CCCC1=O,nt,-8,nt,nt,nt,nt
C[C@@H]1CN([C@@H](C)CO)C(=O)c2cccc(NC(=O)c3ccc(-c4nccs4)cc3)c2O[C@@H]1CN(C)Cc1ccc(-c2ccccc2)cc1,nt,7,nt,nt,nt,29
CCOc1ccc(NC2=CC(=O)C(=O)c3ccccc32)cc1,12,12,102*,-43,-54,49
CCOC(=O)C1=C(c2ccccc2)NC(N)=NC1c1ccc(OCc2ccc(C(=O)OC)cc2)cc1 (stereo not given),9,19,11,4,104*,18
C[C@H](CO)N1C[C@H](C)[C@@H](CN(C)S(=O)(=O)c2cccs2)Oc2ccc(NC(=O)CCN3CCOCC3)cc2CC1=O,nt,0,nt,nt,nt,-12
CCC(=O)Nc1ccc2c(c1)OC[C@H](C)N(Cc1ccccc1OC)C[C@H](C)[C@H](OC)CN(C)C2=O,nt,-2,nt,nt,nt,-3
CC(=O)N1CCN(C2c3cccc4cccc(c34)C2NS(=O)(=O)c2ccccc2)CC1 (stereo not given),-1,nt,3,0,17,nt
C#CCOCCOCCOCCNc1nc(N2CCN(C(=O)CCCCCCCCCCNC(=O)[C@H](CCCCN)n3cc(CCO)nn3)CC2)nc(N2CCN(C(=O)CCCCCCCCCCNC(=O)[C@H](CCCCN)n3cc(CCO)nn3)CC2)n1,-13,nt,-4,29*,-18,nt
C[C@@H]1CCCCO[C@H](CN(C)S(=O)(=O)c2ccc(Cl)cc2)[C@H](C)CN([C@@H](C)CO)C(=O)c2cc(N(C)C)ccc2O1,nt,-1,nt,nt,nt,77*
COc1ccc(NCc2nn(CC(=O)c3ccc(Br)cc3)c3[n+]2CCCCC3)cc1,-4,-6,1,6,3,-7
CCCNC(=O)N1[C@H](CO)[C@H](c2ccccc2-c2ccccc2)[C@@H]1C#N,nt,-1,nt,nt,nt,-14
CCC(=O)N1[C@@H]2c3cccc(=O)n3C[C@H]1[C@H](CO)[C@H]2C(=O)N1CCc2ccccc2C1,nt,3,nt,nt,nt,-6
C[C@@H]1CN([C@@H](C)CO)S(=O)(=O)c2ccc(C#CC3CC3)cc2O[C@H]1CN(C)C(=O)Nc1cc(F)ccc1F,nt,16,nt,nt,nt,nt
O=C(N/N=C/c1ccc([N+](=O)[O-])s1)c1ccccc1Br,41,48,90*,-16,28,nt
COC(=O)C1=C(C)N(Cc2ccccc2C(F)(F)F)C(=NCc2ccc(C(F)(F)F)cc2)NC1c1ccc(C(F)(F)F)cc1 (stereo not given),nt,-4,nt,nt,nt,10
SMILES,Shn3 3UTR inh,EWS-Fli block,MITF TRPM1 inh,ABHD5 PLIN5 PPI,Peg3 promoter,PAX8 reporter
COC(=O)C1=C(C)N(Cc2ccccc2)C(=NCc2ccc(OC)cc2)N[C@H]1c1ccccc1,4,19,3,2,69*,26
CN(C)C(=O)[C@H]1[C@H](CO)[C@H]2Cn3c(ccc(-c4ccccc4)c3=O)[C@H]2N1Cc1ccccc1,nt,10,nt,nt,nt,nt
COc1ccc(Nc2nc(N)nc(CCl)n2)cc1,-15,44,-66,-1,-59,101*
COc1ccc(S(=O)(=O)N(C)C[C@@H]2OCCCC[C@@H](C)Oc3ccc(NC(=O)Nc4ccc(C(F)(F)F)cc4)cc3C(=O)N([C@@H](C)CO)C[C@@H]2C)cc1,nt,-3,nt,nt,nt,24
NC(Cc1ccc(Cl)cc1)c1csc(Nc2ccc(C(=O)c3ccccc3)cc2)n1 (stereo not given),62,35,nt,-5,97*,19
Cc1ccc2c(c1)/C(=N/OS(=O)(=O)c1ccccc1)CCS2,-20,nt,2,-9,8,nt
O=C(O)c1cccc(-c2nc3ccccc3[nH]2)c1,31,44,49,13,55*,48
NC1(C(=O)O)CSSC1,11,14,65*,-22,82*,nt
COC(=O)C1=C(C)N(Cc2cccc(C(F)(F)F)c2)C(=NCc2ccc(C(F)(F)F)cc2)NC1c1ccccc1 (stereo not given),nt,52*,nt,nt,nt,19
C[C@@H]1CN([C@@H](C)CO)C(=O)c2cc(NC(=O)Cc3ccccc3)ccc2O[C@@H](C)CCCCO[C@@H]1CN(C)C(=O)NC1CCCCC1,nt,-4,nt,nt,nt,nt
CO[C@H]1CN(C)C(=O)c2ccc(NC(=O)C3CCOCC3)cc2OC[C@H](C)N(Cc2nccs2)C[C@@H]1C,nt,-4,nt,nt,nt,nt
O=C(N/N=C/c1cc2ccccc2nc1Cl)/C(=C/c1cccs1)NC(=O)c1ccccc1,5,nt,10,12,66*,nt
COc1cccc(OCCSc2nnc3sc4ccccc4n23)c1,-5,nt,-51,1,-140,nt
